Test systems include NCI-H23 lung; NCI-H226 lung; NCI-H322M lung; HOP-62 NSCLC; NCI-H460 lung; HOP-92 NSCLC; NCI-H522 lung; A549/ATCC NSCLC; 786-0 renal; COLO 205 colon; DU-145 prostate; K-562 leukemia; MALME-3M melanoma; MDA-MB-231 breast; RXF 393 renal; SF-268 CNS; SF-295 CNS; SF-539 CNS; UACC-257 melanoma; M14 melanoma.
Common to all, as to experiment: NCI-60 one-dose screen, 48 h (100 = growth as untreated, 0 = no growth, -100 = all killed)
Common to all, as to details: 10 µM unless noted

Molecules are shown by their SMILES. Where “and” joins values, the source holds several entries; their conditions need not be identical. Identical values can stand only once. About 83,000 compounds went through this panel and 20% of them were active in at least one assay; those are over-represented in the sample as a whole.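 Treatment: one concentration, 48 hours, 96-well format. Scoring: percent growth, with anything below 10 considered active.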 Calls of active or inactive are those of the source. Where a SMILES comes first, the peptide text is derived from it. The star is where a group is joined. Trt = c1ccc(C(c2ccccc2)(c2ccccc2)*)cc1; Cbz = O=C(OCc1ccccc1)*

Growth data for seven molecules are collected here from PubChem BioAssay (NCI).

Take `COC(=O)Nc1nc2ccc(C(=O)c3ccccc3)cc2[nH]1`: the growth in the test on NCI-H23 lung is 33.8% (inactive) and 19.3% (inactive) and 32.4% (inactive); in the test on NCI-H226 lung, 50.9% (inactive) and 80.4% (inactive) and 109% (inactive); with NCI-H322M lung, 56.9% (inactive) and 66.1% (inactive) and 44.1% (inactive); with HOP-62 NSCLC, 30.4% (inactive) and 21.9% (inactive) and 49.2% (inactive); in the test with NCI-H460 lung, 6.48% (active) and 1.24% (active) and -0.135% (active); with HOP-92 NSCLC it was 65.7% (inactive) and 41.8% (inactive) and 35.3% (inactive). In addition, the growth was -11.7% (active) and -16.9% (active) and -32.5% (active) in the test with NCI-H522 lung; 20.8% (inactive) and 22.2% (inactive) and 17.2% (inactive) in the test with A549/ATCC NSCLC; 19.8% (inactive) and 23.6% (inactive) and 31.9% (inactive) in the test on 786-0 renal; 0.824% (active) and -17.1% (active) and -22.8% (active) in the test on COLO 205 colon; 26.8% (inactive) and -20.2% (active) and -19.3% (active) in the test with DU-145 prostate; 6.5% (active) and 4.72% (active) and 4.39% (active) with K-562 leukemia. Also, the growth in the test on MALME-3M melanoma was 26.5% (inactive) and 58.6% (inactive) and 54.1% (inactive); with MDA-MB-231 breast, 51.3% (inactive) and 25.5% (inactive) and 38% (inactive); in the test on RXF 393 renal it was -12.3% (active) and -5.96% (active); with SF-268 CNS, 53.7% (inactive) and 21.3% (inactive) and 27.4% (inactive); with SF-295 CNS, 0.877% (active) and -10.3% (active) and -13.1% (active); in the test with SF-539 CNS, 2.99% (active) and -28.1% (active) and -34% (active). Moreover, the growth is 61% (inactive) and 77.2% (inactive) and 69.8% (inactive) in the test on UACC-257 melanoma; -24.2% (active) and 0.911% (active) and 20.7% (inactive) in the test with M14 melanoma.

Turning to `CC(C)(C)CC(C)(C)c1ccc(OCCSC(=N)N)cc1`, the growth with NCI-H23 lung is 60.7% (inactive); in the test with NCI-H226 lung, 71.8% (inactive); in the test with NCI-H322M lung, 71.6% (inactive); in the test with HOP-62 NSCLC it was 98.4% (inactive); with NCI-H460 lung it was 35% (inactive); in the test with HOP-92 NSCLC it was 17.7% (inactive). Besides, the growth with NCI-H522 lung was 48.3% (inactive); in the test on A549/ATCC NSCLC, 77.2% (inactive); in the test with 786-0 renal it was 28.2% (inactive); with COLO 205 colon, -76.9% (active); with DU-145 prostate, 72.4% (inactive); in the test with K-562 leukemia, 0.322% (active). Also, the growth in the test on MALME-3M melanoma was -0.257% (active); with MDA-MB-231 breast it was -7.07% (active); with RXF 393 renal, 60.8% (inactive); in the test on SF-268 CNS, 55% (inactive); in the test with SF-295 CNS, -34.7% (active); with SF-539 CNS, -6.57% (active). For the same molecule, the growth was 76.7% (inactive) in the test with UACC-257 melanoma and -48.5% (active) in the test on M14 melanoma.

For `CCCCCCCCCCCCCCCCN(CC)CC`, the growth in the test with NCI-H23 lung was -93.1% (active); in the test on NCI-H226 lung it was -65.9% (active); with NCI-H322M lung, 14.5% (inactive); in the test on HOP-62 NSCLC, -54.4% (active); with NCI-H460 lung, 1.87% (active); in the test on HOP-92 NSCLC, -67.9% (active). Also, the growth in the test on NCI-H522 lung is -82.4% (active); with A549/ATCC NSCLC, -69.5% (active); with 786-0 renal, -86.1% (active); with COLO 205 colon it was -62.5% (active); in the test on DU-145 prostate it was -48.4% (active); with K-562 leukemia, -73.5% (active). For the same molecule, the growth with MALME-3M melanoma is -90.3% (active); with MDA-MB-231 breast it was -86.9% (active); with RXF 393 renal, -86.2% (active); in the test with SF-268 CNS it was -34.8% (active); in the test with SF-295 CNS, -92.9% (active); in the test on SF-539 CNS, -98.2% (active). The growth in the test on UACC-257 melanoma was -51.9% (active); in the test on M14 melanoma it was -16.9% (active).

With `S=C(N/N=C/c1ccccn1)Nc1ccccn1`, the growth in the test on NCI-H23 lung was 23.8% (inactive); in the test with NCI-H226 lung it was 12.1% (inactive); in the test with NCI-H322M lung it was 22.4% (inactive); in the test with HOP-62 NSCLC, 13.7% (inactive); in the test with NCI-H460 lung, 2.59% (active); in the test with HOP-92 NSCLC, -2.58% (active). In addition, the growth was -39.9% (active) with NCI-H522 lung; 20.7% (inactive) with A549/ATCC NSCLC; 2.42% (active) in the test with 786-0 renal; 9.1% (active) with COLO 205 colon; 28.4% (inactive) with DU-145 prostate; 8.45% (active) in the test on K-562 leukemia. For the same molecule, the growth in the test with MALME-3M melanoma is 10.6% (inactive); in the test on MDA-MB-231 breast, 42.4% (inactive); in the test with RXF 393 renal it was 2.43% (active); in the test with SF-268 CNS, 32% (inactive); with SF-295 CNS it was 27.1% (inactive); with SF-539 CNS, 14.1% (inactive). Further, the growth in the test on UACC-257 melanoma is -14.9% (active); with M14 melanoma, 0.168% (active).

As for `N#CSCC(=O)c1ccc(Cl)cc1`, the growth with NCI-H23 lung is 9.41% (active); in the test with NCI-H226 lung, 65.8% (inactive); with NCI-H322M lung, 71.7% (inactive); in the test on HOP-62 NSCLC, 45.1% (inactive); in the test on NCI-H460 lung it was 33.5% (inactive); in the test with HOP-92 NSCLC, -3.98% (active). Moreover, the growth with NCI-H522 lung was 50.6% (inactive); in the test on A549/ATCC NSCLC, 87.1% (inactive); with 786-0 renal it was 22.3% (inactive); with COLO 205 colon, 90.3% (inactive); in the test on DU-145 prostate, 30.2% (inactive); in the test on K-562 leukemia, 44.4% (inactive). The growth was 54.8% (inactive) with MALME-3M melanoma; 34.4% (inactive) with MDA-MB-231 breast; 25.6% (inactive) with RXF 393 renal; 34.6% (inactive) in the test on SF-268 CNS; 49.4% (inactive) in the test with SF-295 CNS; 22.2% (inactive) with SF-539 CNS. Besides, the results for the growth with UACC-257 melanoma and in the test on M14 melanoma were 82.3% (inactive) and 2.91% (active), respectively.

As for `Cc1ccc2nc(-[n+]3cc4ccccc4cc3C)ccc2c1`, the growth in the test with NCI-H23 lung was 19.1% (inactive); with NCI-H226 lung, 53.7% (inactive); in the test on NCI-H322M lung, 85.2% (inactive); in the test with HOP-62 NSCLC, 37.1% (inactive); with NCI-H460 lung it was 29.5% (inactive); in the test on HOP-92 NSCLC, 5.49% (active). In addition, the growth was 26.2% (inactive) with NCI-H522 lung; 43.1% (inactive) in the test on A549/ATCC NSCLC; 81.2% (inactive) in the test with 786-0 renal; -11.8% (active) in the test with COLO 205 colon; 53.6% (inactive) with DU-145 prostate; 39.1% (inactive) with K-562 leukemia. Also, the growth with MALME-3M melanoma is 44.2% (inactive); in the test on MDA-MB-231 breast it was 54.8% (inactive); in the test with RXF 393 renal, 91.2% (inactive); in the test with SF-268 CNS, 39.5% (inactive); with SF-295 CNS it was 33.3% (inactive); with SF-539 CNS, 43.8% (inactive). In addition, the growth was 11.4% (inactive) in the test on UACC-257 melanoma and 43.1% (inactive) with M14 melanoma.

On to `COC(=O)C(CSC(c1ccccc1)(c1ccccc1)c1ccccc1)NC(=O)C(CC(N)=O)NC(=O)OCc1ccccc1` (stereo not drawn) (Cbz-Asn-Cys(Trt)-OMe; configuration not given here), for which the growth in the test on NCI-H23 lung is 65.4% (inactive); in the test with NCI-H226 lung, 71.4% (inactive); with NCI-H322M lung it was 30.8% (inactive); in the test with HOP-62 NSCLC, 41.4% (inactive); with NCI-H460 lung it was 31.2% (inactive); with HOP-92 NSCLC, 55.7% (inactive). Also, the growth is 51.5% (inactive) in the test with NCI-H522 lung; 41.4% (inactive) in the test with A549/ATCC NSCLC; 30.7% (inactive) with 786-0 renal; -50.8% (active) in the test with COLO 205 colon; 13.4% (inactive) with DU-145 prostate; 25.4% (inactive) in the test on K-562 leukemia. The growth with MALME-3M melanoma was 27.1% (inactive); in the test on MDA-MB-231 breast, 12.5% (inactive); with RXF 393 renal it was 34.1% (inactive); in the test with SF-268 CNS it was 18% (inactive); in the test on SF-295 CNS, 20.1% (inactive); in the test with SF-539 CNS, -22% (active). Further, the growth with UACC-257 melanoma is 59.1% (inactive); with M14 melanoma it was -57.4% (active).
